Shown are actives, neighbours in structure and some others; about 2.4% of the full set was active somewhere.
M1 PAM – positive allosteric modulators of human M1 muscarinic receptor; activation, % at 3 µM; CHO-K1 hM1, Fluo-8 calcium fluorescence, ACh EC20; 0% = ACh EC20, 100% = maximal ACh; 360,000 tested, 0.088% active; in the data active = activation above about 19%, passing the limit was not always enough
Target sequence (P11229 whole entry, looked up): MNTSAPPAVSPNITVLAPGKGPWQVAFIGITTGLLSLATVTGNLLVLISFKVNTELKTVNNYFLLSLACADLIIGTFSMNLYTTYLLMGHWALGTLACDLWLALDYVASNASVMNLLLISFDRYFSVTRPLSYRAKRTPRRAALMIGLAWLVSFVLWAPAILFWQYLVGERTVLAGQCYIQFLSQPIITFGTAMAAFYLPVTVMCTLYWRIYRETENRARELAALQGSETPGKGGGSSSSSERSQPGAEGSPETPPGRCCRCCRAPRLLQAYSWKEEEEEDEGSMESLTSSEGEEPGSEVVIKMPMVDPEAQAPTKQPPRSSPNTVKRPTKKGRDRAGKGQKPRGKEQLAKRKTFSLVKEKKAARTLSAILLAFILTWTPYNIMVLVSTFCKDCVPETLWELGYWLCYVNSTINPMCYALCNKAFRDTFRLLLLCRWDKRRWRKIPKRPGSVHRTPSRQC
CHO-K1 Ca antag – counter-screen for M1 antagonists: effect in parental CHO-K1 cells; ATP-induced calcium, Fluo-8 fluorescence; inhibition, % at 3 µM; 360,000 tested, 0.6% active;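 active = inhibition above a per-plate cutoff, the plate's mean sample inhibition plus 3 SD, cut at about 24% in these data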
CHO-K1 Ca ag – nonselective activator or artifact in parental CHO-K1 cells. activation, % at 3 µM. 360,000 tested, 0.48% active. Fluo-8 calcium fluorescence; scaled to maximal ATP response, vehicle zero; in the data active = activation above about 15%;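 note: untransfected CHO-K1 host cells lacking M1 receptor as counterscreen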
CHRM1 antagonist – blocks human M1 muscarinic receptor. P11229. CHO-K1 hM1, Fluo-8 calcium fluorescence, ACh EC80 antagonist. inhibition, % at 3 µM. 360,000 tested, 1.3% active;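 active = percent inhibition above its own plate's cutoff, namely the mean of that plate's compound wells plus 3 SD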;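 note: peak over basal fluorescence ratio during 140 s after agonist addition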
M1 PAM parental – nonselective activator or artifact in parental CHO-K1 calcium assay; AID 602247; 360,000 tested, 0.02% active; ATP EC20, Fluo-8 calcium fluorescence; 0% at ATP EC20, 100% at ATP max; activation, % at 3 µM;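 active = activation above the run cutoff, the mean activation of all test compounds plus 3 SD, cut at about 40% in these data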;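 note: peak over basal fluorescence ratio in a 140 s read after ATP addition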
CHRM1 agonist – activates human CHRM1 receptor; 360,000 tested, 0.33% active; P11229; activation, % at 3 µM; CHO-K1 hM1, Fluo-8 calcium fluorescence, agonist mode; 0% DMSO, 100% acetylcholine EC100; AID 588814;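 active = activation above the run's mean compound activation plus 3 SD, cut at about 16% in these data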;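 note: peak over basal fluorescence ratio within a 140 s kinetic read after compound addition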
Each line names hits and unclear results; the compound was inactive in the other large screens.

CN(C(=O)Nc1ccccc1)C1CCCc2ccccc21 (stereo not given)	CHO-K1 Ca ag 16
COc1ccc(NC(=O)Nc2ccc3c(c2)N(C)C(=O)CS3)cc1OC	none
O=C(c1ccccc1)c1ccc(-n2cnnc2)c([N+](=O)[O-])c1	CHO-K1 Ca ag 22.2
COc1ccc(-c2cnc3c(NC(C)=O)cc(-c4cc(F)ccc4OC)cn23)cc1OC	CHRM1 agonist 17
COC(=O)N1C(=O)[C@](c2ccsc2)(C(C)C)N1C(=O)OC	none
OC(CNCCc1ccc(C(F)(F)F)cc1)COc1cccc2ccccc12 (stereo not given)	none
CCc1ccc(NC(=O)COC(=O)CC2CCCC2)cc1	none
CCCNC(=O)c1ccc2nc(-c3ccccc3)c(-c3ccccc3)nc2c1	none
OC(CNCC(c1ccc(Cl)cc1Cl)c1c[nH]c2ccccc12)c1ccccc1 (stereo not given)	CHO-K1 Ca ag 16
CN(CC(=O)Nc1cccc(F)c1)C(=O)c1ccccc1OCCOc1ccccc1	none
COc1ccc(-c2nnc(-c3ccc(N(C)C)cc3)o2)cc1	none
S=C(Nc1ccccc1)Nc1ccc(Cl)cn1	CHRM1 antagonist 36.8
CCN(CC)CC#CC(O)(c1ccccc1)c1ccccc1	CHRM1 antagonist 99.4
Cc1c(C(=O)OC(C)CCN(C)C)oc2ccccc12 (stereo not given)	CHRM1 antagonist 98.5
CN1C(=O)c2cccc3c(Br)ccc(c23)C1=O	none
CCOc1ccc(CCNC(=O)CS(=O)Cc2nc(-c3ccc(OC)cc3)oc2C)cc1OCC (stereo not given)	none
CCCN=C1CC(C)(C)CC(=O)/C1=C(/O)CCC	CHO-K1 Ca ag 17.7
Nc1nnc(SCc2ccc(Cl)cc2)s1	CHRM1 antagonist 28
CC(C(=O)Nc1ccc(S(=O)(=O)N2CCCC2)cc1)N1CCc2ccccc2C1 (stereo not given)	CHRM1 antagonist 100.8
COCCNC(=O)c1ccc2c(=O)n(CCCN3CCCC3=O)c(=S)[nH]c2c1	none
CC(C)CC(c1nnnn1Cc1cccs1)N1CCN(c2nc3ccccc3s2)CC1 (stereo not given)	none
COc1cccc(OC)c1C(=O)NC(=O)Oc1c(F)cccc1F	none
Cn1nc(C(C)(C)C)cc1C(=O)NCc1ccc2c(c1)OCO2	CHO-K1 Ca antag 39.2
COc1ccc(C2/C=C\CN(C(=O)Nc3ccc(C(F)(F)F)cc3)CC(=O)N2Cc2ccc(F)cc2)cc1 (stereo not given)	CHRM1 antagonist 38
C=C1CCN([C@H](C(=O)NCc2ccc(OC)cc2)C(C)C)S(=O)(=O)c2ccccc21	none
CCCn1c(N)c(CC)c(=O)[nH]c1=O	none
CCOC(=O)c1ccc(NC(=S)N2CCSC2c2ccc(Br)cc2)cc1 (stereo not given)	CHRM1 antagonist 33.5, CHRM1 agonist 33.7
O=C(c1ccc2c3c(cccc13)CC2)C1CCCN(Cc2ccncc2)C1 (stereo not given)	none
CCCCn1c(N)c(N(CCC(C)C)C(=O)Cc2ccc(S(=O)(=O)N3CCOCC3)s2)c(=O)[nH]c1=O	none
COc1ccc(S(=O)(=O)NCCSCc2ccc(Cl)cc2)cc1NC(C)=O	none
COc1cccc(C(=O)Nc2ccccc2N2CCOCC2)c1	CHO-K1 Ca antag 67.7, CHO-K1 Ca ag 90.8
COc1ccc(S(=O)(=O)N(C)C[C@H]2OCCCC[C@H](C)Oc3ccc(NC(=O)Nc4ccc(F)cc4)cc3C(=O)N([C@H](C)CO)C[C@H]2C)cc1	none
Cc1cc(C(=O)CSc2ncnc3ccccc23)c(C)n1C1CC1	none
CCN1C(=O)S/C(=C/c2ccc(Sc3nc4ccccc4[nH]3)o2)C1=O	CHRM1 antagonist 31
COc1ccccc1N(CC(O)COc1ccccc1C)S(=O)(=O)c1ccccc1 (stereo not given)	none
Cc1ccc(CC(=O)Nc2ccc(S(=O)(=O)Nc3nccc(C)n3)cc2)cc1	none
CN(CC(=O)Nc1ccccc1Br)C(=O)CNC(=O)c1cccs1	CHRM1 antagonist 33.6
Cc1ccc(C2=NS(=O)(=O)N(C)C(C(=O)Nc3ccc(F)cc3F)=C2)cc1	CHRM1 antagonist 34
CC1(c2ccccc2Cl)NC(=O)N(CC(=O)NCc2ccc3c(c2)OCO3)C1=O (stereo not given)	M1 PAM 29
CC1CCN(c2ccc3nnc(CCC(=O)NC(C)C)n3n2)CC1	none
O=C(NC(=S)Nc1ccc(S(=O)(=O)Nc2nccs2)cc1)C1CC1	none
CCN(CC)C1CCN(C(=O)c2cc(COc3ccccc3SC)on2)C1 (stereo not given)	CHRM1 antagonist 56
O=C1c2ccccc2-c2onc3ccc(NCc4ccco4)c1c23	CHO-K1 Ca antag 45, CHO-K1 Ca ag 19, CHRM1 antagonist 44, CHRM1 agonist 36
O=C(CCN1CCCCCC1)c1ccccc1	none
Cc1nc2ccccc2c2c(N)c3ccccc3n12	CHO-K1 Ca ag 17.2
O=C(COC(=O)c1cc(Cl)ccc1Cl)Nc1ccc2[nH]c(=O)[nH]c2c1	none
OC(COC(c1ccccc1)c1ccccc1)CN1CCc2ccccc2C1 (stereo not given)	none
O=C(NC1CCCC1)c1ccc2nc(-c3ccco3)c(-c3ccco3)nc2c1	CHO-K1 Ca antag 26
Cc1noc(C)c1S(=O)(=O)Nc1c(C)n(C)n(-c2ccccc2)c1=O	CHO-K1 Ca antag 31
Cc1nn2c(=O)cc(COC(=O)c3c(F)cccc3Cl)nc2s1	none
CCCNC(=S)NC1CCCC1	CHRM1 antagonist 38
COc1cccc(N2CC(C(=O)Nc3nnc(SCc4ccccn4)s3)CC2=O)c1 (stereo not given)	none
COc1ccc(C(CNC(=O)COc2ccccc2C)N2CCCCC2)cc1 (stereo not given)	none
NS(=O)(=O)c1ccc(CNS(=O)(=O)c2cccc3nonc23)cc1	none
CCNC(=O)Nc1cc(S(=O)(=O)Nc2ccc(OC)cc2)ccc1N1CCOCC1	CHO-K1 Ca antag 28
Cc1ccc(-c2c[n+](CC(=O)N3c4ccccc4Sc4ccccc43)c3n2CCC3)cc1	CHRM1 antagonist 100
CCOC(=O)C1CCCN(Cc2nc(Cc3cccc(F)c3)no2)C1 (stereo not given)	CHRM1 agonist 33
CCS(=O)(=O)N1Cc2ccccc2CC1C(=O)Nc1nc(C)cs1 (stereo not given)	CHO-K1 Ca antag 31.8
CCCCN(C(=O)c1ccc(Cl)cc1)C1CC2CCC(C1)N2C (stereo not given)	CHRM1 antagonist 28
CCN(C[C@H]1N[C@@](C)(C(=O)OC)[C@H]2C(=O)N(C)C(=O)[C@@H]12)C(=O)COc1ccccc1	none
COc1ccc(S(=O)(=O)Nc2ccc3c(c2)C(=O)N([C@H](C)CO)C[C@H](C)[C@@H](CN(C)C(=O)Nc2ccc(C(F)(F)F)cc2)O3)cc1	none
CCCS(=O)(=O)NC(=O)C1(C)CCN(C(=O)c2ccc(OC)cc2OC)C1 (stereo not given)	none
COc1cc(-c2cc(C(=O)N(C)Cc3ccccc3)c3ccccc3n2)cc(OC)c1OC	CHRM1 antagonist 22
COc1cc(/C=C2\SC(=S)N(NS(=O)(=O)c3ccc(C)cc3)C2=O)ccc1O	CHO-K1 Ca ag 24.1
